Assay [1] concerns PRMT1 (protein arginine N-methyltransferase 1). Nature of the assay: PRMT1 binders on small-molecule microarrays, primary screen, biochemical, small-molecule microarray, 635 nm fluorescence (AID 1088).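 Note: binding of Prmt1 protein to compounds spotted on small-molecule microarray slides.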 The settings on record: small-molecule microarray binding, higher = more signal.
Assay [2] in a line: yeast growth modulation, basal conditions, primary screen, YJM789 clinical isolate, OD600, 24 h (AID 1089).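 Note: growth of clinical yeast isolate S. cerevisiae YJM 789 seeded 1000 cells per well; test concentration not given here.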 The settings on record: S. cerevisiae YJM789 growth, higher = more signal, called active from +8 up or from −8 down.
Assay [3] can be described thus: fission yeast growth modulation, primary screen, strain 972, OD600, 24 h, no modulator (AID 1090).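 Note: basal condition with compound alone and no growth modifier present; test concentration not given here.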 The following applies: S. pombe 972 growth, higher = more signal, called active from +8 up or from −8 down.
Assay [4] is described as follows: S. cerevisiae growth modulation with rapamycin, primary screen, strain BY4716, OD600, 96 h (AID 1091). Note: test concentration not given here. The settings on record: higher = more signal, called active from +8 up or from −8 down.
Assay [5] addresses Torsin-1A-interacting protein 2 (Homo sapiens) (UniProt Q8NFQ8). Nature of the assay: LULL1 binders on small-molecule microarray, primary screen, cell lysate, human LULL1 lysate, 635/667 nm fluorescence (AID 1092).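 Note: probe is lysate of COS7 cells overexpressing human LULL1; score merges per-feature 667 nm fluorescence with signal-to-noise.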 The following applies: hLULL1 lysate binding, 635 nm fluorescence, higher = more signal.
Assay [6] is described as follows: E. coli growth modulation, two-sided OD650, primary screen, E. coli filamentation project, strain DRC41, 24 h (AID 1093).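 Note: MC1000 strain lacking acrAB efflux and sulA so SOS filamentation is blocked; test concentration not given here.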 The settings on record: OD650, 24 h, higher = more signal, called active from +8 up or from −8 down.
A short description of assay [7]: small-molecule microarray binders of probe aLefty2, primary screen, biochemical, biotinylated probe, 635/667 nm fluorescence (AID 1094).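 Note: score merges spot fluorescence near 667 nm with spot signal-to-noise ratio.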 The following applies: higher = more signal.
The subject of assay [8] is Noggin (protein binding on small-molecule microarray). The experiment in a line: Noggin binders on small-molecule microarray, primary screen, biochemical, 635/667 nm fluorescence (AID 1095).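 Note: score merges 667 nm feature fluorescence with signal to noise over triplicate slides.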 The settings on record: 635 nm fluorescence, higher = more signal.
The target in assay [9] is Neurogenic locus notch homolog protein 3 (Homo sapiens) (UniProt Q9UM47). The experiment in a line: NOTCH3 binders on small-molecule microarray, primary screen, biochemical, 635/667 nm fluorescence (AID 1096). The following applies: NOTCH3 binding, 635 nm fluorescence, higher = more signal.
Sequence of Neurogenic locus notch homolog protein 3 (Homo sapiens) (Q9UM47 whole entry, looked up): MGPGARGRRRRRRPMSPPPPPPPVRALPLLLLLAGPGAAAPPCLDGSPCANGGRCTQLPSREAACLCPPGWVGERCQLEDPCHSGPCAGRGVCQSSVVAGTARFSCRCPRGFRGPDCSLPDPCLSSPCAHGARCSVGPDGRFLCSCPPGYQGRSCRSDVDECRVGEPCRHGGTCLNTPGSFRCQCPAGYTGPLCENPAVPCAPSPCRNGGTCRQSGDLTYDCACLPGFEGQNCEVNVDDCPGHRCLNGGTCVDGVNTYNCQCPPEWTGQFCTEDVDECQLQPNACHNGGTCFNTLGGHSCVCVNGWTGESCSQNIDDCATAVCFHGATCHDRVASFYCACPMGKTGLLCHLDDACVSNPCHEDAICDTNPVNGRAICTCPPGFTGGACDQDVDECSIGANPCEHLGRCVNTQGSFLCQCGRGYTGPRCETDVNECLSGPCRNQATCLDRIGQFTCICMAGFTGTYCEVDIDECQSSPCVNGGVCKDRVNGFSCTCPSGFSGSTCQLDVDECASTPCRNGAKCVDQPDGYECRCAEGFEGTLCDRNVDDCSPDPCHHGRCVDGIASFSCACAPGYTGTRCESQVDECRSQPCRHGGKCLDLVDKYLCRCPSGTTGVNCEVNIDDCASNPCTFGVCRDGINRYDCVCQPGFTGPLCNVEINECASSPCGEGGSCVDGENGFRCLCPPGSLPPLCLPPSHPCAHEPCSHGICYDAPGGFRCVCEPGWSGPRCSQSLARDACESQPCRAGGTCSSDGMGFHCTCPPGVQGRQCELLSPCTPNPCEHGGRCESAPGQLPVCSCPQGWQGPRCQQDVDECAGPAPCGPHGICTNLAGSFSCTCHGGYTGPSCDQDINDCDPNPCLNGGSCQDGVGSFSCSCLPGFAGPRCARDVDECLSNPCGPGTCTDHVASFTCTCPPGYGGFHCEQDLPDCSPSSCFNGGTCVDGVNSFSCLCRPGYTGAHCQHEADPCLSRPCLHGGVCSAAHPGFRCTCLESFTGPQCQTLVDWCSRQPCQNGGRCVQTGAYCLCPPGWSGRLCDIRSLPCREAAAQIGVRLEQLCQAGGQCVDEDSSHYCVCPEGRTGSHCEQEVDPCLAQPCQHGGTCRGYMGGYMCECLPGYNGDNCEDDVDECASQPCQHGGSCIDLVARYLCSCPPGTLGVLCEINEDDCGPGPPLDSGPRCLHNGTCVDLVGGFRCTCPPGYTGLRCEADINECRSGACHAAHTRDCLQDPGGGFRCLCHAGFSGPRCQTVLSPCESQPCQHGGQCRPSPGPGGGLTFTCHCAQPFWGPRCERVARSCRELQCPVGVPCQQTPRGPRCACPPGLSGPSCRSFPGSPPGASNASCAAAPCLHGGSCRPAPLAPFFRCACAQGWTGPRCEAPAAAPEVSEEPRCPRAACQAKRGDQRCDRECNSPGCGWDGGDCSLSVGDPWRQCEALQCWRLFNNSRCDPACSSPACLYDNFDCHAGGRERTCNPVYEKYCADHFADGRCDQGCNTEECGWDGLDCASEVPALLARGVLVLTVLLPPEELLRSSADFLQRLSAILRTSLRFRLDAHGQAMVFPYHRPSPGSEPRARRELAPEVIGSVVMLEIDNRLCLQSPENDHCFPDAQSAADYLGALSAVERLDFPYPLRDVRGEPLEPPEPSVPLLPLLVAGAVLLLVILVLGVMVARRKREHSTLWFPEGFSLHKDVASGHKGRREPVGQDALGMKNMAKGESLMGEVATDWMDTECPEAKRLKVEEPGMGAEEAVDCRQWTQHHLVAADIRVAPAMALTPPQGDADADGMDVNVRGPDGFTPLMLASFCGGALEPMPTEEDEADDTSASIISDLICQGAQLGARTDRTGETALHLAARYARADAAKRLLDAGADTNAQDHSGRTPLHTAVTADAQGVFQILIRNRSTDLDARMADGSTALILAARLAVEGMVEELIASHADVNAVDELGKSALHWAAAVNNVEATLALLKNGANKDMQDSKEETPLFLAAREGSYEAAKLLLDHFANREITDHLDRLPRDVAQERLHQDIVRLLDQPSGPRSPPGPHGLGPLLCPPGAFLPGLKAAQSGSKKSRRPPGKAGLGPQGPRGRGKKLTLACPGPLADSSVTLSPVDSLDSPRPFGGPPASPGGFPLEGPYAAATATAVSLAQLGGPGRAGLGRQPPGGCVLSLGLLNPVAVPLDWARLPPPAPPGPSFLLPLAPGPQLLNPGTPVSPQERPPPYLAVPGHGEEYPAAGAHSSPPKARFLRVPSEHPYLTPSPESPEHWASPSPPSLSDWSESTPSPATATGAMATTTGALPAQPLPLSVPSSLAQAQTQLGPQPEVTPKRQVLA
Assay [10] is described as follows: small-molecule microarray binders of probe aEGFR, primary screen, biochemical, biotinylated probe, 635/667 nm fluorescence (AID 1097).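 Note: probe is a biotinylated anti-EGFR antibody binding compounds printed on slides; score combines fluorescence near 667 nm and signal to noise of each spot.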 The settings on record: higher = more signal.
For assay [11], the system named is Plasmodium falciparum Sir2 (PF13_0152, Sir2A). The experiment in a line: pfSir2 binders on small-molecule microarrays, primary screen, biochemical, small-molecule microarray, 635 nm fluorescence (AID 1098).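 Note: score merges spot fluorescence intensity with its signal-to-noise ratio.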 The following applies: small-molecule microarray binding, fluorescence 635 nm; higher = more signal.
Assay [12] is described as follows: small-molecule microarray binders of probe aDKK1, primary screen, biochemical, biotinylated probe, 635/667 nm fluorescence (AID 1099).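 Note: score merges 667nm spot fluorescence with signal to noise across triplicate slides; reference of the scale not given here.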 The settings on record: higher = more signal.
Assay [13] is described as follows: small-molecule microarray binders of probe aCHRDL2, primary screen, biochemical, biotinylated probe, 635/667 nm fluorescence (AID 1100). The following applies: higher = more signal.
A short description of assay [14]: splicing luciferase reporter signal modulators, primary screen, spliceosome inhibition project, cell-based, HEK293, splice +/- reporter (AID 1101).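 Note: HEK293 cells carrying a splicing-competent luciferase reporter gene; test concentration not given here.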 The following applies: luminescence, 24 h, higher = more signal, called active from +8 up or from −8 down. On the technique in general: In a reporter assay the amount or activity of a reporter protein is the signal.
The target in assay [15] is Fibroblast growth factor 10 (Homo sapiens) (UniProt O15520). The experiment in a line: FGF10 binders on small-molecule microarrays, primary screen, biochemical, small-molecule microarray, 635 nm fluorescence (AID 1102). The following applies: FGF10 binding, fluorescence 635 nm, higher = more signal.
Sequence of Fibroblast growth factor 10 (Homo sapiens) (O15520 whole entry, looked up): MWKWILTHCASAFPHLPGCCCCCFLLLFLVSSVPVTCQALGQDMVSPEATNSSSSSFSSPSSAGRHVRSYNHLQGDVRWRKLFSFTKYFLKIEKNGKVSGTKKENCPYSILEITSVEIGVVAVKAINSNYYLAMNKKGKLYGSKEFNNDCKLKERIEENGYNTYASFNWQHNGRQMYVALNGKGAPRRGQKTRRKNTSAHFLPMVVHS
For assay [16], the system named is glycogen synthase kinase-3 (GSK3A per assay name; protocol says GSK3B). Nature of the assay: GSK3 binders on small-molecule microarrays, primary screen, biochemical, small-molecule microarray, 635 nm fluorescence, GSK3A (AID 1103). Note: the record names both GSK3A and GSK3B. The settings on record: small-molecule microarray binding, fluorescence 635 nm; higher = more signal.
Assay [17] concerns the target Epidermal growth factor receptor (Homo sapiens) (UniProt P00533). Nature of the assay: EGFR binders on small-molecule microarrays, primary screen, biochemical, small-molecule microarray, 635 nm fluorescence (AID 1104).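 Note: score merges 667 nm emission intensity with spot signal to noise over triplicate slides.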 The settings on record: EGFR binding, higher = more signal.
Assay [18] deals with Follistatin-related protein 3 (Homo sapiens) (UniProt O95633). The experiment in a line: FSTL3 binders on small-molecule microarrays, primary screen, biochemical, small-molecule microarray, 635 nm fluorescence (AID 1105).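 Note: score merges emission near 667 nm and signal to noise per printed spot across three slides.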 The settings on record: FSTL3 binding, higher = more signal.
Sequence of Follistatin-related protein 3 (Homo sapiens) (O95633 whole entry, looked up): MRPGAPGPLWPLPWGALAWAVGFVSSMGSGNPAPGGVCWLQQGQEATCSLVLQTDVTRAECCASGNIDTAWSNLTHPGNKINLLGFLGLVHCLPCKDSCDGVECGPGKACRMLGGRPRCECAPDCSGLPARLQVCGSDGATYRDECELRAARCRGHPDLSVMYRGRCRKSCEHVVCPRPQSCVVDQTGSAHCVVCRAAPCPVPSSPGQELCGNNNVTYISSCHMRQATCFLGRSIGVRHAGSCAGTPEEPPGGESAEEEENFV
For assay [19], the target named is Dickkopf-related protein 1 (Homo sapiens) (UniProt O94907). Nature of the assay: DKK1 binders on small-molecule microarrays, primary screen, biochemical, small-molecule microarray, 635 nm fluorescence scan (AID 1106).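 Note: score merges emission near 667 nm with signal to noise over three replicate slides.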 The following applies: DKK1 binding, higher = more signal.
Sequence of Dickkopf-related protein 1 (Homo sapiens) (O94907 whole entry, looked up): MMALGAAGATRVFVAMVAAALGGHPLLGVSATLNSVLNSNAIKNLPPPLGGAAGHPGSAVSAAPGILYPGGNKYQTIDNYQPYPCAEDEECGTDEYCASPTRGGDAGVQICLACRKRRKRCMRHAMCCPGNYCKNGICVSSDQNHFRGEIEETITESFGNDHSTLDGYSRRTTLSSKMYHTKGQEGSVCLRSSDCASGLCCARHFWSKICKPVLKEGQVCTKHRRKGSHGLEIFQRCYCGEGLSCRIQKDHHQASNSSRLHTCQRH
For assay [20], the system named is Inhibin beta A chain (activin A). Nature of the assay: INHBA (activin A) binders on microarrays, primary screen, biochemical, small-molecule microarray, 635 nm fluorescence scan (AID 1107).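 Note: mouse activin A protein probed at 4.33 µg/mL on printed slides; score merges bound-protein fluorescence near 667 nm with spot signal-to-noise.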 The following applies: small-molecule microarray binding, higher = more signal.

Each structure is given as a SMILES string. Calls of active or inactive are those of the source.

Five compounds from PubChem BioAssay can be followed below.

Sequence of Epidermal growth factor receptor (Homo sapiens) (P00533 whole entry, looked up): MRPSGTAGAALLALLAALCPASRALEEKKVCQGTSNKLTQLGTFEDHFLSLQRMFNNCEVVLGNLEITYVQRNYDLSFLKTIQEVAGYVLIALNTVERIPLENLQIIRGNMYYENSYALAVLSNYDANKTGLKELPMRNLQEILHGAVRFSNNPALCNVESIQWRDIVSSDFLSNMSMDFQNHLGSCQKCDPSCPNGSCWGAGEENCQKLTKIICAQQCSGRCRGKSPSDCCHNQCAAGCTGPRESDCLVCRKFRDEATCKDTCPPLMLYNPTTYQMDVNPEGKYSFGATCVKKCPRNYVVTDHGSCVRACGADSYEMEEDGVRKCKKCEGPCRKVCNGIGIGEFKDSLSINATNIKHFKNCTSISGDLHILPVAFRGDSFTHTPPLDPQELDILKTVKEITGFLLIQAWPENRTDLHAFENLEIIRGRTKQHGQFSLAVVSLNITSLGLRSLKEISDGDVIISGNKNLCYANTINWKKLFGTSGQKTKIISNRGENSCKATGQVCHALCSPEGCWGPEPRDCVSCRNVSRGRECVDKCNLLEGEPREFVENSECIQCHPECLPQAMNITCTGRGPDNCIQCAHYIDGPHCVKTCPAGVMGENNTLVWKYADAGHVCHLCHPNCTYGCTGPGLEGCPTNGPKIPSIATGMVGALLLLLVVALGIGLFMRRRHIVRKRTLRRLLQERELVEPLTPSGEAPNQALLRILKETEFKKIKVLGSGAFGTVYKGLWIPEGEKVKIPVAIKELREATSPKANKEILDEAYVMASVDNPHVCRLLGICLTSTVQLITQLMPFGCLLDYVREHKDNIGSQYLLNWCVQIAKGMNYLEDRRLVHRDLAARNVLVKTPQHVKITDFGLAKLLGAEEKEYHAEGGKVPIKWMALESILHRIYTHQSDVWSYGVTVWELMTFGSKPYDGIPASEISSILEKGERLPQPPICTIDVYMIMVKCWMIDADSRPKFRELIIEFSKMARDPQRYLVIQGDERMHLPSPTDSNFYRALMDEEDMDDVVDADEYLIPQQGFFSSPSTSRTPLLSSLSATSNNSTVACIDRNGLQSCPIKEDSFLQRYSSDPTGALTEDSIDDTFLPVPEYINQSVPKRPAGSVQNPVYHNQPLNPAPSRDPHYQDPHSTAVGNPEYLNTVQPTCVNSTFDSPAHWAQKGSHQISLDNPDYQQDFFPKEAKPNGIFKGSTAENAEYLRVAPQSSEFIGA
Sequence of Torsin-1A-interacting protein 2 (Homo sapiens) (Q8NFQ8 whole entry, looked up): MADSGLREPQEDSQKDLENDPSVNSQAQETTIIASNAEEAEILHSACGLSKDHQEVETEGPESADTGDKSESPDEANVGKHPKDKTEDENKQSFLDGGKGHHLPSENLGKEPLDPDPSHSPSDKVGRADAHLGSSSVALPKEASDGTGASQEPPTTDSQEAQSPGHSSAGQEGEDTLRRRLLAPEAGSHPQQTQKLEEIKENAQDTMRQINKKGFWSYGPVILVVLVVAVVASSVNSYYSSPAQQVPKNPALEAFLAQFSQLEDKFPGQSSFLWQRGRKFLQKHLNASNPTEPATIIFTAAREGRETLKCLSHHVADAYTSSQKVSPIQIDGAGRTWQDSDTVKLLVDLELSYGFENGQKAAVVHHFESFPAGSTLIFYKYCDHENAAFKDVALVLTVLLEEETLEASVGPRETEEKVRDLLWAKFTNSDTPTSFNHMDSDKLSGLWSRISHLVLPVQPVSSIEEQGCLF

Regarding `COC(=O)[C@@]1(Cc2ccc(OC)cc2)[C@H]2c3cc(C(=O)N4CCCC4)n(CCN4CCOCC4)c3C[C@H]2CN1C(=O)c1ccccc1`, the composite z-score was determined as 0.57 in assay [1]; 3.66 in assay [5]; 1.73 in [7]; 0.398 in assay [8]; 0.937 in assay [9]; 1.23 in [10]. Further, the composite z-score in assay [11] was found to be 1.25; in [12], 2.6; in assay [13], 1.52; in assay [15] it was 1.35; in assay [16] it was 0.325; in [17], 0.947. For the same compound, the composite z-score is 0.629 in assay [18], -0.138 in assay [19] and 0.492 in assay [20]. The z-score was -0.674 (inactive) in assay [2]; 1.15 (inactive) in assay [3]; -1.32 (inactive) in [4]; -0.22 (inactive) in assay [6]; 0.0643 (inactive) in assay [14].
Turning to `NC(=O)NCC#Cc1ccc2c(c1)[C@]1(C(=O)N2)[C@H](c2ccccc2OCCO)N2[C@H](c3ccccc3)[C@H](c3ccccc3)OC(=O)[C@H]2[C@@H]1C(=O)N1CCCCCCC1`, the composite z-score in [1] turned out to be 1.55; in [5], 4.09; in [7], 1.79; in assay [8], 1.8; in [9], 1.11; in assay [10], 1.21. For the same compound, the composite z-score in [11] amounted to 1.68; in assay [12] it was 2.88; in assay [13], 1.73; in [15], 0.91; in assay [16], 1.35; in assay [17] it was 1.42. Moreover, the composite z-score in assay [18] worked out at 1.6; in assay [19], 1.26; in assay [20], 1.88. In addition, the z-score in assay [2] is 0.456 (inactive); in assay [3], -1.36 (inactive); in assay [4], 1.49 (inactive); in assay [6] it was 1.26 (inactive); in assay [14], -0.308 (inactive).
On to `COc1ccc([Si](C)(C)[C@H]2[C@H](CC(=O)N3CCC[C@H]3CO)O[C@@]3(C(=O)N(Cc4cccc(N5CCC5=O)c4)c4ccccc43)[C@@H]2C)cc1`, for which the composite z-score in [1] is 1.55; in assay [5], 2.6; in [7], 0.226; in [8], 1; in assay [9], 1.13; in [10], 0.133. For the same compound, the composite z-score in [11] is 1.11; in assay [12], -0.0732; in assay [13], -0.222; in [15] it was 1.4; in assay [16], 1.27; in assay [17], 0.993. The composite z-score in assay [18] was 1.45; in assay [19], 0.672; in assay [20], 0.728. In addition, the z-score is -0.795 (inactive) in assay [2]; 0.289 (inactive) in assay [3]; -0.743 (inactive) in assay [4]; 1.24 (inactive) in [6]; 0.566 (inactive) in assay [14].
On to `COc1ccc([Si](C)(C)[C@H]2[C@H](CC(=O)N3Cc4ccccc4C[C@H]3CO)O[C@@]3(C(=O)N(Cc4cccc(I)c4)c4ccccc43)[C@@H]2C)cc1`, for which the composite z-score is 1.55 in assay [1]; -0.48 in [5]; -0.119 in assay [7]; 2.05 in [8]; 0.863 in assay [9]; -0.0758 in assay [10]. In addition, the composite z-score was 0.391 in assay [11]; -0.29 in assay [12]; -0.162 in assay [13]; 1.15 in assay [15]; 0.346 in assay [16]; 1.4 in assay [17]. In addition, the composite z-score was determined as 1.36 in assay [18], 1.57 in assay [19] and 1.76 in assay [20]. Further, the z-score in [2] was -0.413 (inactive); in assay [3], 0.603 (inactive); in [4], 2.75 (inactive); in assay [6], 1.2 (inactive); in assay [14] it was -1.73 (inactive).
As to `CC(C)NC(=O)[C@@]1(c2ccc([N+](=O)[O-])cc2)CC(=O)N(C(C)C)[C@@H]1c1ccc(CO)cc1`, the composite z-score in [1] was 0.859; in assay [5] it was 2.61; in assay [7] it was 0.0945; in assay [8] it was -1.14; in assay [9], -0.323; in assay [10] it was -0.253. In addition, the composite z-score in [11] is -0.277; in assay [12], -0.247; in assay [13], 1.07; in [15] it was -0.907; in [16] it was -0.153; in assay [17], -0.761. The composite z-score is -0.867 in assay [18], -1.56 in [19] and -1.45 in assay [20]. Also, the z-score was -2.06 (inactive) in [2]; -0.476 (inactive) in assay [3]; -0.692 (inactive) in [4]; 1.26 (inactive) in [6]; -0.64 (inactive) in [14].
